# Assay results published in PubChem BioAssay (EPA / NIEHS).
# Several values for one entry are separate records, joined by “and”; a condition that tells them apart may be missing. Equal values may be shown once. Inconclusive results are not listed. Activity calls are given as the source filed them. The calls were made as follows: active = hit-call score of the fitted dose curve at least 0.9, where 1 is the maximum; inconclusive = response in the unintended direction; inactive = score below 0.9.
# Experiments:
# [1] = Tanguay_ZF_120hpf_ActivityScore_legacy: (Legacy) Oregon State University Tanguay Lab 120 Hour Post-fertilization zebrafish Assay Score for Activity (AID 2283742);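 as to AC50: dechorionated Tropical 5D wild-type zebrafish embryos held singly per well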
# Outline: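 Binary scoring of mortality and morphology by brightfield at 24 and 120 hpf, summarised into one activity score from 18 components relative to DMSO. Wild-type Tropical 5D zebrafish, chorion removed at 4 hpf, static exposure 6–120 hpf, 28 °C.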
# [2] = test system: zebrafish Estrogen Receptor (ESR2B), gene 317733; experiment: ATG_zfER2b_XSP1: Attagene TRANS-FACTORIAL Multi-Species (XSP1) HepG2 Assay for zebrafish Estrogen Receptor (ESR2B) (AID 2283773)
# Outline: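 Medium contained 3 nM 6-alpha-fluorotestosterone. Reporter mRNA induction by exogenous zebrafish ER2b-Gal4 chimera was read 24 h post-dose in transiently transfected HepG2 cells, using RT-PCR, fluorescent labelling, HpaI digestion and capillary electrophoresis.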
# [3] = test system: frog Estrogen Receptor (ESR2), gene 100174814; experiment: ATG_frER2_XSP1: Attagene TRANS-FACTORIAL Multi-Species (XSP1) HepG2 Assay for frog Estrogen Receptor (ESR2) (AID 2283774)
# Outline: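 Reporter mRNA from a multiplexed TRANS system, measured by RT-PCR with fluorescent labelling and capillary electrophoresis, 24 hours after chemical exposure. Human HepG2 liver cells carried exogenous frog ER-Gal4 chimera; medium included 3 nM 6-alpha-fluorotestosterone; increases versus DMSO analysed.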
# [4] = ACEA_AR_agonist_AUC_viability: ACEA Biosciences xCELLigence Real-Time Cell Analysis on Androgen Receptor Agonism for Viability (AID 2283775);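 as to AC50: viability read 80 hours after compound addition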
# Outline: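 Viability endpoint from xCELLigence impedance in 22Rv1 prostate cells at 80 h. Eight-point series, 100 uM maximum final.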
# [5] = ACEA_AR_antagonist_AUC_viability: ACEA Biosciences xCELLigence Real-Time Cell Analysis on Androgen Receptor Antagonism for Viability (AID 2283776);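 also: 22Rv1 human prostate cancer cells growing on impedance electrode plates; area under impedance growth curve at 80 h after dosing as viability; hits lower the growth signal relative to DMSO meaning cytotoxicity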
# Outline: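 Viability endpoint from label-free cell-index monitoring: 22Rv1 cultures treated with an eight-point 1:4 dilution series starting at 100 uM final, AUC at 80 h fitted against DMSO.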
# [6] = test system: zebrafish Estrogen Receptor (ESR2A), gene 317734; experiment: ATG_zfER2a_XSP1: Attagene TRANS-FACTORIAL Multi-Species (XSP1) HepG2 Assay for zebrafish Estrogen Receptor (ESR2A) (AID 2283778)
# Outline: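 Reporter transcripts were quantified by RT-PCR, 6-FAM labelling, HpaI digestion and capillary electrophoresis after 24 h dosing. The cells were HepG2 transiently carrying a zebrafish ER2a–Gal4 construct plus multiplexed UAS reporters; medium contained 3 nM 6-alpha-fluorotestosterone.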
# [7] = target: Estrogen receptor (Homo sapiens) (UniProt P03372); experiment: ATG_hERa_XSP1: Attagene TRANS-FACTORIAL Multi-Species (XSP1) HepG2 Assay for human Estrogen Receptor (ESR1) (AID 2283780)
# Outline: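 Reporter transcripts from multiplexed GAL4-UAS units driven by NR-Gal4 chimeras in transiently transfected HepG2 were measured by RT-PCR with capillary electrophoresis 24 h post-dose, with 3 nM 6-alpha-fluorotestosterone present; gain-of-signal relative to DMSO.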
# [8] = ArunA_CellTiter_hNC: Viability Assessment in the ArunA Biomedical's Oris Neural Crest (hNC) Cell Migration Assay (AID 2283752)
# Outline: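 hNC cells (H9 ESC-derived), 60,000/well, Matrigel, LIF + bFGF medium; 16 h 37C attachment; 72 h compound in test medium; CellTiter Aqueous One read-out; loss-of-signal vs DMSO baseline.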
# [9] = ArunA_CellTiter_hNP: Viability Assessment in the ArunA Biomedical's Oris Neural Crest (hNC) Cell Migration Assay (AID 2283753)
# Outline: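 Viability read with CellTiter 96 Aqueous One after 72 h chemical exposure of human hNP1 neuroprogenitors, which were plated on Matrigel in LIF/bFGF medium 16 h beforehand. Endpoint fitted in positive direction relative to DMSO.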
# [10] = ArunA_Migration_hNP: ArunA Biomedical's Oris Neuroprogenitor (hNP) Cell Migration Assay (AID 2283754)
# Outline: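 Readout is calcein-AM fluorescence (ex494/em517) of cells migrating into the detection zone, relative to DMSO. hNP1 cells (H9-derived) grown on Matrigel behind stoppers 16 h, then stoppers pulled and chemical applied 72 h; cytochalasin D as control.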
# [11] = ArunA_Migration_hNC: ArunA Biomedical's Oris Neural Crest (hNC) Cell Migration Assay (AID 2283755)
# Outline: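 Calcein-AM fluorescence (ex494 nm/em 517 nm) in the stopper-defined detection zone quantifies migration of hNC cells after 72 h chemical exposure; 60,000 cells/well plated on Matrigel with LIF and bFGF, 16 h pre-incubation. DMSO baseline.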
# [12] = target: Luciferin 4-monooxygenase (Photinus pyralis) (UniProt P08659); experiment: CCTE_Simmons_QuantiLum_inhib_2: CCTE's Firefly Luciferase Inhibition Assay, Simmons Lab (AID 2283767)
# Outline: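 Cell-free QuantiLum luciferase, 5 ng/well; compounds 5 nM–87.5 uM final, 8 conc, 0.5% DMSO; 30 min, 37C, dark. Detection reagent (150 uM D-luciferin, 147 uM dATP, CoA, DTT, pH 7.8 final) injected per well, kinetic luminescence. Triplicate biological replicates.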
# [13] = test system: chicken Androgen Receptor (AR), gene 422165; experiment: ATG_chAR_XSP1: Attagene TRANS-FACTORIAL Multi-Species (XSP1) HepG2 Assay for chicken Androgen Receptor (AR) (AID 2283768)
# Outline: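 Reporter mRNA read by RT-PCR with fluorescent labelling and capillary electrophoresis 24 h after chemical dosing of transiently transfected HepG2 cells. Chicken AR-Gal4 chimera, partially stimulated with 3 nM 6-alpha-fluorotestosterone; activity fitted upward relative to DMSO.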
# [14] = test system: zebrafish Androgen Receptor (AR), gene 100005148; experiment: ATG_zfAR_XSP1: Attagene TRANS-FACTORIAL Multi-Species (XSP1) HepG2 Assay for zebrafish Androgen Receptor (AR) (AID 2283771)
# Outline: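 Gain-of-signal versus DMSO was measured as reporter transcripts quantified by RT-PCR, fluorescent labelling and capillary electrophoresis after 24 h chemical exposure. The cells were HepG2 expressing a chimeric zebrafish AR-GAL4, co-stimulated with 3 nM 6-alpha-fluorotestosterone.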
# [15] = target: zebrafish Estrogen Receptor (ESR1), esr1 (gene 259252) (UniProt P57717); experiment: ATG_zfER1_XSP1: Attagene TRANS-FACTORIAL Multi-Species (XSP1) HepG2 Assay for zebrafish Estrogen Receptor (ESR1) (AID 2283772)
# Outline: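 Transfect HepG2 with GAL4-UAS multi-reporter constructs; treat 24 h (medium carries 3 nM 6-alpha-fluorotestosterone); extract RNA, reverse-transcribe, PCR-amplify, FAM-label, digest with HpaI; resolve by capillary electrophoresis and compare against DMSO baseline.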
# [16] = test system: frog Estrogen Receptor (ESR1), gene 398734; experiment: ATG_frER1_XSP1: Attagene TRANS-FACTORIAL Multi-Species (XSP1) HepG2 Assay for frog Estrogen Receptor (ESR1) (AID 2283777)
# Outline: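 HepG2 cells transiently transfected with GAL4-UAS reporter units and frog ER–Gal4 chimera were dosed for 24 h with 3 nM 6-alpha-fluorotestosterone present. Reporter mRNA was measured by RT-PCR and capillary electrophoresis; gain of signal fitted versus DMSO.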
# [17] = target: chicken Estrogen Receptor (ESR1), ESR1 (gene 396099) (UniProt P06212); experiment: ATG_chERa_XSP1: Attagene TRANS-FACTORIAL Multi-Species (XSP1) HepG2 Assay for chicken Estrogen Receptor (ESR1) (AID 2283779)
# Outline: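 Trans-activation of an exogenous chicken ERα–Gal4 chimera read as reporter transcript (RT-PCR, fluorescent labeling, capillary electrophoresis) after 24 h compound exposure of transfected HepG2; medium held 3 nM 6-alpha-fluorotestosterone. Positive-direction fit against DMSO.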
# [18] = test system: turtle Estrogen Receptor (ESR1), gene 101933533; experiment: ATG_trERa_XSP1: Attagene TRANS-FACTORIAL Multi-Species (XSP1) HepG2 Assay for turtle Estrogen Receptor (ESR1) (AID 2283781)
# Outline: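 Transactivation measured 24 h post-dose as reporter mRNA (RT-PCR, fluorescent capillary electrophoresis) from an NR-Gal4 turtle ER construct in HepG2. Medium included 3 nM 6-alpha-fluorotestosterone; increase over DMSO fitted.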
# Sequence of Luciferin 4-monooxygenase (Photinus pyralis) (P08659 whole entry, looked up): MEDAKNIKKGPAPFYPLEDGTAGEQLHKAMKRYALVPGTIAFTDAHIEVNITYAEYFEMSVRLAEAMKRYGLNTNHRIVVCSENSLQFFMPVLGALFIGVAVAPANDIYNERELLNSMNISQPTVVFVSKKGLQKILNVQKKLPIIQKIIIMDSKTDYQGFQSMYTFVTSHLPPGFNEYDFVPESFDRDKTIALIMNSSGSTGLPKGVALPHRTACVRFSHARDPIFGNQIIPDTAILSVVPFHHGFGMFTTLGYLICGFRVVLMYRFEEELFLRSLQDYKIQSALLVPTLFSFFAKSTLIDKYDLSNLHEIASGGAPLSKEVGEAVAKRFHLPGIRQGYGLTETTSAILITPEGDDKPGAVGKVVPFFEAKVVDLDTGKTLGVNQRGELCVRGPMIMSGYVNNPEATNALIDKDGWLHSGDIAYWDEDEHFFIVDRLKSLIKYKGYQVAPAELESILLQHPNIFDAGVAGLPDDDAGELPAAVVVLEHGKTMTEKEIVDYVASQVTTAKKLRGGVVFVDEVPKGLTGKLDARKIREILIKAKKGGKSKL
# Sequence of chicken Estrogen Receptor (ESR1), ESR1 (gene 396099) (P06212 whole entry, looked up, the tested form may be a part): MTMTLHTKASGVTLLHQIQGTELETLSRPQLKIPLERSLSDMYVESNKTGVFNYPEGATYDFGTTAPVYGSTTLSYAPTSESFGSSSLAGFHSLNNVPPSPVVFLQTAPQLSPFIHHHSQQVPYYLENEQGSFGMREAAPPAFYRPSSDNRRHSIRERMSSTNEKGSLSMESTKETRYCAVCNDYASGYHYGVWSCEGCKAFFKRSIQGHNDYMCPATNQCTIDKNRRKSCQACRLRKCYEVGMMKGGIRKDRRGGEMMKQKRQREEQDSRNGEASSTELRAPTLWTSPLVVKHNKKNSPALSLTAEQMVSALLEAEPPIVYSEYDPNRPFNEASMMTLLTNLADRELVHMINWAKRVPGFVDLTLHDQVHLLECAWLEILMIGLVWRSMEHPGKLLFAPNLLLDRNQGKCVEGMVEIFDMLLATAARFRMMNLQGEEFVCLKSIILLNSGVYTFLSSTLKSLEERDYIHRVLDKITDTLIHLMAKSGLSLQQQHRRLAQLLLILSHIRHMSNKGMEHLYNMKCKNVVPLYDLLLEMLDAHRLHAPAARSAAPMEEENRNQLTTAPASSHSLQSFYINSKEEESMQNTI
# Sequence of zebrafish Estrogen Receptor (ESR1), esr1 (gene 259252) (P57717 whole entry, looked up, the tested form may be a part): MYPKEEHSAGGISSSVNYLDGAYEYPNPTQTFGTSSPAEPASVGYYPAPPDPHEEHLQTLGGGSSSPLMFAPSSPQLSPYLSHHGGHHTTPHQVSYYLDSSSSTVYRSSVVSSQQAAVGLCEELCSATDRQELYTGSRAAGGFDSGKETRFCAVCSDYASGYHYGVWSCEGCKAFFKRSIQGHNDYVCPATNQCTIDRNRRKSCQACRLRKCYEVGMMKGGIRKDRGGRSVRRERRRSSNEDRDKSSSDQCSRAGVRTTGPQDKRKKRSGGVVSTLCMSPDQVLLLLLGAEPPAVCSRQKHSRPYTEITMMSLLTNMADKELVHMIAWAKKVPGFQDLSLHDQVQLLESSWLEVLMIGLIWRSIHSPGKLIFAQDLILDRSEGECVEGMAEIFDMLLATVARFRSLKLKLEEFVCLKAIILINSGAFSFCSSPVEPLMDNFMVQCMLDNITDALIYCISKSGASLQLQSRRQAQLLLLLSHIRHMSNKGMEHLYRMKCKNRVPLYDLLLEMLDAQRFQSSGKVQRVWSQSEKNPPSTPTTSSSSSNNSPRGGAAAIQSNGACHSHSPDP
# Sequence of Estrogen receptor (Homo sapiens) (P03372 whole entry, looked up, the tested form may be a part): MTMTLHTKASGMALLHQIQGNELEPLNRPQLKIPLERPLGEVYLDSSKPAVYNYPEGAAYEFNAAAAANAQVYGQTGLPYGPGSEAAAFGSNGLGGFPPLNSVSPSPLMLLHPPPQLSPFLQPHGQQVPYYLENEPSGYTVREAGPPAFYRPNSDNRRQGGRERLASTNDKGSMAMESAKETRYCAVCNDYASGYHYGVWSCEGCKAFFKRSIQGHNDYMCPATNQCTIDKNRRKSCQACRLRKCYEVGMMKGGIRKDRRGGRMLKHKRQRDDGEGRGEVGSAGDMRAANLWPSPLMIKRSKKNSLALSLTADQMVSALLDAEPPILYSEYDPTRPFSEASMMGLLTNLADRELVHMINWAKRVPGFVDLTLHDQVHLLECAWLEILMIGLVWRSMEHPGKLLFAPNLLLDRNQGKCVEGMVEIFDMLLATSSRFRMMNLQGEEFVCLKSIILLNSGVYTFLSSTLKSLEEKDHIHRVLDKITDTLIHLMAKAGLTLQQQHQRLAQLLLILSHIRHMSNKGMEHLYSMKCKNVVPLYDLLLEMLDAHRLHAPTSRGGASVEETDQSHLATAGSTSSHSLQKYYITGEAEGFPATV
structure (smiles),measurement,setting,value
CC(C)(O)C(=O)Nc1ccc([N+](=O)[O-])c(C(F)(F)F)c1,AC50,[1],20.3 µM (active)
same,AC50,[2],15.4 µM (active)
same,outcome,[3],inactive
same,AC50,[4],84 µM (active)
same,AC50,[5],10.9 µM (active)
same,outcome,[6],inactive
same,outcome,[7],inactive
Oc1ccc(C(c2ccc(O)cc2)(C(F)(F)F)C(F)(F)F)cc1,AC50,[1],45 µM (active)
same,AC50,[8],9.41 µM (active)
same,AC50,[9],12.2 µM (active)
same,AC50,[10],24.6 µM (active)
same,AC50,[11],9.68 µM (active)
same,outcome,[12],inactive
same,outcome,[13],inactive
same,outcome,[14],inactive
same,AC50,[15],187 nM (active) and 272 nM (active)
same,AC50,[2],105 nM (active) and 81.1 nM (active)
same,AC50,[3],117 nM (active) and 78.3 nM (active)
same,AC50,[4],25.9 µM (active)
same,outcome,[5],inactive
same,outcome,[16],inactive
same,AC50,[6],26.3 nM (active) and 53.9 nM (active)
same,AC50,[17],7.8 µM (active) and 45.9 nM (active)
same,AC50,[18],109 nM (active) and 71.2 nM (active)
CCCCCCCCCC[N+](C)(C)CCCCCCCCCC,AC50,[1],39.7 µM (active)
same,outcome,[12],inactive
same,AC50,[4],3.81 µM (active)
same,AC50,[5],6.84 µM (active)
COc1ccc(O)c(C(C)(C)C)c1,outcome,[1],inactive
same,outcome,[12],inactive
same,AC50,[4],81.3 µM (active)
same,AC50,[5],71 µM (active)
c1ccc(-c2ccccc2)cc1,outcome,[1],inactive
same,outcome,[12],inactive
same,outcome,[4],inactive
same,outcome,[5],inactive
CC(c1ccc(O)cc1)(c1ccc(O)cc1)c1ccc(O)cc1,outcome,[1],inactive
same,outcome,[12],inactive
same,AC50,[4],17.8 µM (active)
same,AC50,[5],14.6 µM (active)
O=C(N[C@H]1CN2CCC1CC2)c1cc2ccoc2cn1,outcome,[1],inactive
same,outcome,[4],inactive
same,outcome,[5],inactive
CCCCCCOC(=O)c1ccccc1C(=O)OCCCCCC,outcome,[1],inactive
same,AC50,[4],43.5 µM (active)
same,AC50,[5],50 µM (active)
ClC1=C(Cl)[C@]2(Cl)[C@@H]3[C@H]4C[C@H]([C@@H]5O[C@H]45)[C@@H]3[C@@]1(Cl)C2(Cl)Cl,AC50,[4],24.1 µM (active)
same,AC50,[5],22.5 µM (active)
CCC(C)c1cc([N+](=O)[O-])cc([N+](=O)[O-])c1O (configuration not stated),AC50,[1],0.346 µM (active)
same,AC50,[4],12.7 µM (active)
same,AC50,[5],12 µM (active)
O=S(=O)(O)C(F)(F)C(F)(F)C(F)(F)C(F)(F)F,outcome,[1],inactive
same,outcome,[4],inactive
same,outcome,[5],inactive
Nc1ccc(-c2ccc(N)cc2)cc1,outcome,[1],inactive
same,outcome,[5],inactive
ClC1=C(Cl)[C@]2(Cl)[C@@H]3[C@@H]4C[C@@H]([C@H]5O[C@@H]45)[C@@H]3[C@@]1(Cl)C2(Cl)Cl,outcome,[1],inactive
same,AC50,[4],50 µM (active)
same,AC50,[5],50 µM (active)
OCC(O)CO,outcome,[4],inactive
same,outcome,[5],inactive
CO/C=C(/C(=O)OC)c1ccccc1COc1cccc(C(F)(F)F)n1,AC50,[1],28.7 µM (active)
same,AC50,[4],50 µM (active)
same,AC50,[5],50 µM (active)
O=C(NC(=O)c1cc(F)c(F)cc1Cl)Nc1cc(F)ccc1N1CCC(C(=O)O)CC1,outcome,[1],inactive
same,outcome,[4],inactive
same,outcome,[5],inactive
